Laboratory results published in PubChem BioAssay (NCATS).
Records with an inconclusive call do not appear. Where a call stands in place of a potency, no number is given. Unmarked numbers belong to inactive results. Activity calls are given as the source filed them. Calls follow the shape of the dose curve; as a rule, active = well fitted cell-killing curve with a large enough effect; inconclusive = small, poorly fitted or top-dose-only effect, or effect the other way; inactive = flat fitted curve, though single readings scatter.

Tests used:
Experiment in all cases: Primary qHTS to identify gynecologic anti-cancer compounds using libraries of approved drugs and bioactive compounds (AID 1345084); also: nearly all actives have a fitted effect of over 55% in size
C33A = conditions: Gynecologic cancer cell panel viability, ATPlite luminescence, 48 h; series mostly up to 57.5 µM
Summary of the method: (§1)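 Measured: luminescence after ATPlite addition (15 min, RT). Exposure: 48 h, 37 C, 5% CO2.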

CAOV3 = conditions: Gynecologic cancer cell panel viability, ATPlite luminescence, 48 h; series mostly up to 57.5 µM
Summary of the method: as §1

CASKI = conditions: Gynecologic cancer cell panel viability, ATPlite luminescence, 48 h; series mostly up to 57.5 µM
Summary of the method: as §1

Es-2 = conditions: Gynecologic cancer cell panel viability, ATPlite luminescence, 48 h; series mostly up to 57.5 µM
Summary of the method: as §1

HeLa = conditions: Gynecologic cancer cell panel viability, ATPlite luminescence, 48 h; series mostly up to 57.5 µM
Summary of the method: as §1

Hek293T = conditions: Gynecologic cancer cell panel viability, ATPlite luminescence, 48 h, control line for the selectivity index; series mostly up to 57.5 µM
Summary of the method: as §1

JEG-3 = conditions: Gynecologic cancer cell panel viability, ATPlite luminescence, 48 h; series mostly up to 57.5 µM
Summary of the method: as §1

OV90 = conditions: Gynecologic cancer cell panel viability, ATPlite luminescence, 48 h; series mostly up to 57.5 µM
Summary of the method: as §1

PA-1 = conditions: Gynecologic cancer cell panel viability, ATPlite luminescence, 48 h; series mostly up to 57.5 µM
Summary of the method: as §1
Potency is read from the fitted curve at half-maximal effect.

Compound	Potency (C33A)	Potency (CAOV3)	Potency (CASKI)	Potency (Es-2)	Potency (HeLa)	Potency (Hek293T)	Potency (JEG-3)	Potency (OV90)	Potency (PA-1)	activity change, negative = cytotoxicity (C33A)	activity change, negative = cytotoxicity (CAOV3)	activity change, negative = cytotoxicity (CASKI)	activity change, negative = cytotoxicity (Es-2)	activity change, negative = cytotoxicity (HeLa)	activity change, negative = cytotoxicity (Hek293T)	activity change, negative = cytotoxicity (JEG-3)	activity change, negative = cytotoxicity (PA-1)
Cn1nc(C(C)(C)C)cc1C(=O)N[C@@H](Cc1cccc(Cl)c1)C(=O)NCC#N	inactive	inactive	inactive	inactive	inactive	inactive	inactive	inactive	inactive	–	–	–	–	–	–	–	–
Cc1ccc(-c2ncc[nH]2)cc1NC(=O)c1ccc(OCc2ccccn2)cc1	inactive	inactive	inactive	inactive	inactive	inactive	inactive	inactive	inactive	–	–	–	–	–	–	–	–
O=C(O)c1ccc(S(=O)(=O)N(Cc2ccc(OC(F)(F)F)cc2)c2ncc(C(F)(F)F)cc2Cl)cc1	inactive	inactive	inactive	inactive	inactive	inactive	inactive	inactive	inactive	–	–	–	–	–	–	–	–
C/C=C(\C)C(=O)O[C@H]1C[C@](C)(O)[C@H]2CC=C(C)[C@H]2[C@@H]2OC(=O)[C@H](C)[C@H]21	inactive	inactive	inactive	inactive	inactive	inactive	inactive	inactive	inactive	–	–	–	–	–	–	–	–
Cc1cc2c(N3CCCC3)nc(N3CCCC3)nc2n1C	inactive	inactive	inactive	inactive	inactive	inactive	inactive	inactive	inactive	–	–	–	–	–	–	–	–
O=C(Nc1cccnn1)N1CCN(c2nccc(-c3ccc(F)c(F)c3)n2)CC1	inactive	inactive	inactive	inactive	inactive	inactive	inactive	inactive	inactive	–	–	–	–	–	–	–	–
Cc1ccc(N2CCN(S(=O)(=O)N3CCCCC3)CC2)c(C)c1	inactive	inactive	inactive	inactive	inactive	inactive	inactive	inactive	inactive	–	–	–	–	–	–	–	–
C/C(=C/CO)CCC1C(C)CCC2C(C)(C)CCCC12C (centres undefined)	inactive	inactive	inactive	inactive	inactive	inactive	inactive	inactive	inactive	–	–	–	–	–	–	–	–
C=C1C(=O)OC2CC3(C)C(O)C(=O)C=C(C)C3CC12 (centres undefined)	inactive	inactive	inactive	inactive	inactive	inactive	inactive	inactive	inactive	–	–	–	–	–	–	–	–
Cc1[nH]c(/C=C2\C(=O)Nc3ccc(S(=O)(=O)N(C)c4cccc(Cl)c4)cc32)c(C)c1C(=O)N1CCN(C)CC1	inactive	25.1 µM (active)	inactive	inactive	inactive	inactive	inactive	inactive	inactive	–	–	–	–	–	–	–	–
Cc1ccc(C)c(NC(=O)[C@@H]2CCCN2S(=O)(=O)c2cccc3cccnc23)c1	inactive	inactive	inactive	inactive	inactive	inactive	inactive	inactive	inactive	–	–	–	–	–	–	–	–
O=C(N[C@H](Cc1cscn1)C(=O)N[C@@H](CC1CCCCC1)[C@@H](O)[C@@H](O)C1CC1)c1nc2ccccc2[nH]1	inactive	inactive	inactive	inactive	inactive	inactive	inactive	inactive	inactive	–	–	–	–	–	–	–	–
CC(=O)O[C@@H]1CC[C@@]2(C)[C@H](CC[C@@H]3[C@@H]2C[C@H](OC(C)=O)[C@]2(C)[C@@H](C(C)=O)CC[C@@H]32)C1	inactive	inactive	inactive	inactive	inactive	inactive	inactive	inactive	inactive	–	–	–	–	–	–	–	–
C=C(C(=O)OC)[C@@H]1CC=C2C=CC(=O)[C@H](C)[C@@]2(C)C1	inactive	inactive	inactive	inactive	inactive	inactive	inactive	inactive	inactive	–	–	–	–	–	–	–	–
Cc1nc(C(=O)N2CCC[C@H]2Cc2nnc(-c3ccccc3)o2)c(-c2ccccc2F)s1	inactive	inactive	inactive	inactive	inactive	inactive	inactive	inactive	inactive	–	–	–	–	–	–	–	–
CCC(C)c1ccc(NC(=O)Cn2cnc3c2c(=O)n(C)c(=O)n3C)cc1 (centres undefined)	inactive	inactive	inactive	inactive	inactive	inactive	inactive	inactive	inactive	–	–	–	–	–	–	–	–
CC(C)(Cc1ccccc1)NCC(O)c1ccc(O)c(NS(C)(=O)=O)c1 (centres undefined)	inactive	inactive	inactive	inactive	inactive	inactive	inactive	inactive	inactive	–	–	–	–	–	–	–	–
O=C(N[C@H]1CCN(C(=O)c2cc(C(F)(F)F)cc(C(F)(F)F)c2)[C@H](Cc2ccc(Cl)cc2)C1)c1ccnc2ccccc12	inactive	inactive	inactive	inactive	inactive	inactive	inactive	inactive	inactive	–	–	–	–	–	–	–	–
Cc1c(F)ccc(C(=O)Nc2cc([N+](=O)[O-])ccc2N2CCN(C)CC2)c1Cl	inactive	inactive	inactive	inactive	inactive	inactive	inactive	inactive	inactive	–	–	–	–	–	–	–	–
C[C@@H](NC(=O)[C@H](O)c1cc(F)cc(F)c1)C(=O)N[C@@H]1C(=O)N(C)c2ccccc2-c2ccccc21	inactive	inactive	inactive	inactive	inactive	inactive	inactive	inactive	inactive	–	–	–	–	–	–	–	–
CCCC(CCC)C(=O)NCc1ccc2c(cnn2-c2ccccc2OC)c1	inactive	inactive	inactive	inactive	inactive	inactive	inactive	inactive	inactive	–	–	–	–	–	–	–	–

Compound	Potency (C33A)	Potency (CAOV3)	Potency (CASKI)	Potency (Es-2)	Potency (HeLa)	Potency (Hek293T)	Potency (JEG-3)	Potency (OV90)	Potency (PA-1)	activity change, negative = cytotoxicity (C33A)	activity change, negative = cytotoxicity (CAOV3)	activity change, negative = cytotoxicity (CASKI)	activity change, negative = cytotoxicity (Es-2)	activity change, negative = cytotoxicity (HeLa)	activity change, negative = cytotoxicity (Hek293T)	activity change, negative = cytotoxicity (JEG-3)	activity change, negative = cytotoxicity (PA-1)
COc1ccc(-c2c(C)nn3c(NCCN4CCOCC4)cc(C)nc23)cc1OC	inactive	inactive	inactive	inactive	inactive	inactive	inactive	inactive	inactive	–	–	–	–	–	–	–	–
C=C(C)C1CCC2(C(=O)O)CCC3(C)C(CCC4C5(C)C(C=O)C(O)C(C)(C)C5CCC43C)C12 (centres undefined)	inactive	inactive	inactive	inactive	inactive	inactive	inactive	inactive	inactive	–	–	–	–	–	–	–	–
CN(C)CCOC(C)(c1ccccc1)c1ccc(Cl)cc1 (centres undefined)	inactive	inactive	inactive	inactive	inactive	inactive	inactive	inactive	inactive	–	–	–	–	–	–	–	–
COc1ccc(NC(=O)C2C[C@H](C)CC[C@H]2C(C)C)cc1 (some centres undefined)	inactive	inactive	inactive	inactive	inactive	inactive	inactive	inactive	inactive	–	–	–	–	–	–	–	–
C[C@@H](NC(=O)c1ccc(C#Cc2cccc(F)c2)cn1)C(C)(C)O	inactive	inactive	inactive	inactive	inactive	inactive	inactive	inactive	inactive	–	–	–	–	–	–	–	–
C=C1CCN([C@H](C)[C@](O)(Cn2cncn2)c2ccc(F)cc2F)CC1	inactive	inactive	inactive	inactive	inactive	inactive	inactive	inactive	inactive	–	–	–	–	–	–	–	–
C[C@H](Nc1cc2c(-c3ccc4c(c3)OCO4)noc2cn1)c1ccccc1	inactive	inactive	inactive	inactive	inactive	inactive	inactive	inactive	inactive	–	–	–	–	–	–	–	–
Cc1ccccc1CN1CCn2c1nc1c(c2=O)CN(Cc2ccccc2)CC1	inactive	inactive	inactive	inactive	inactive	inactive	inactive	inactive	inactive	–	–	–	–	–	–	–	–
NS(=O)(=O)c1ccc(N2N=C(c3ccccc3)CC2c2ccccc2)cc1 (centres undefined)	inactive	inactive	inactive	inactive	inactive	inactive	inactive	inactive	inactive	–	–	–	–	–	–	–	–
OC1(CN2CCC(COc3noc4cccc(O[C@@H]5CCOC5)c34)CC2)CCOCC1	inactive	inactive	inactive	inactive	inactive	inactive	inactive	inactive	inactive	–	–	–	–	–	–	–	–
CCCCCCOC(=O)/N=C(\N)c1ccc(NCc2nc3cc(C(=O)N(CCC(=O)OCC)c4ccccn4)ccc3n2C)cc1	inactive	inactive	inactive	inactive	inactive	inactive	inactive	inactive	inactive	–	–	–	–	–	–	–	–
CC[C@H]1CN(c2nc(N)c(C(N)=O)nc2Cl)CCN1C1CCN(Cc2ccc(Cl)cc2)CC1	inactive	inactive	inactive	inactive	inactive	inactive	inactive	inactive	inactive	–	–	–	–	–	–	–	–
Fc1ccc(N2CCN(CCC3OCCc4ccccc43)CC2)cc1 (centres undefined)	inactive	inactive	inactive	inactive	inactive	inactive	inactive	inactive	inactive	–	–	–	–	–	–	–	–
CCC/C=C/C(=O)O[C@H]1CC(C)(C)CC2[C@@]13[C@H](O)C[C@]1(C)[C@@]2(CCC2[C@@]4(C)CC[C@H](O[C@@H]5O[C@H](C(=O)O)[C@@H](O)[C@H](O[C@@H]6O[C@H](CO)[C@H](O)[C@H](O)[C@H]6O[C@@H]6O[C@@H](C)[C@H](O)[C@@H](O)[C@H]6O[C@@H]6OC[C@](O)(CO)[C@H]6O)[C@H]5O[C@@H]5O[C@H](CO)[C@H](O)[C@H](O)[C@H]5O)C(C)(C)C4CC[C@]21C)O[C@H]3O (some centres undefined)	–	–	–	–	–	–	–	–	–	1.29% [at 6.55 µM]	-15.9% [at 6.55 µM]	-0.213% [at 6.55 µM]	3.48% [at 6.55 µM]	4.5% [at 6.55 µM]	-25.4% [at 6.55 µM]	15.7% [at 6.55 µM]	-0.263% [at 6.55 µM]
CN1CCC(c2cn(C)c3ccc(OS(=O)(=O)c4c(F)cccc4F)cc23)CC1	inactive	inactive	inactive	inactive	inactive	inactive	inactive	–	inactive	–	–	–	–	–	–	–	–
NC(N)=NC(=O)c1cnn(-c2cccc3ncccc23)c1C1CC1	inactive	inactive	inactive	inactive	inactive	inactive	inactive	–	inactive	–	–	–	–	–	–	–	–
O=S(=O)(Nc1ccccc1N1CCCCC1)c1ccc(Cl)s1	inactive	inactive	inactive	inactive	inactive	inactive	inactive	–	inactive	–	–	–	–	–	–	–	–
S=C(c1ccc(-c2ccc(Cl)c(Cl)c2)o1)N1CCCCC1	inactive	inactive	inactive	inactive	inactive	inactive	inactive	inactive	inactive	–	–	–	–	–	–	–	–
CC(C)c1ccccc1OC(=O)NCCc1ccc2ccccc2c1	inactive	inactive	inactive	inactive	inactive	inactive	inactive	inactive	inactive	–	–	–	–	–	–	–	–
Cc1nc2cc(C(=O)NCc3ccccn3)nn2c(C)c1Cc1cccc(Cl)c1	inactive	inactive	inactive	inactive	inactive	inactive	inactive	–	inactive	–	–	–	–	–	–	–	–
